Each compound was assayed on Plasmodium falciparum (assay: GSK_TCMDC: Inhibition of Plasmodium falciparum 3D7 in whole red blood cells, using parasite LDH activity as an index of growth. Test compounds present at 2uM).
Type: functional
In the case of `Cc1cc(C)cc(OCC(O)CN(Cc2cc(Cl)cc(Cl)c2)C(=O)Nc2ccccc2Cl)c1` (stereo not given), the Inhibition is reported as 93%.
In the case of `Cc1cc(N[C@@H](CC(C)C)C(=O)NCc2cccs2)nc(NCCc2ccccc2)n1.O=C(O)C(F)(F)F`, the Inhibition is reported as 94%.
For `Cc1cc(N[C@@H](CC(C)C)C(=O)NCCc2ccccc2)nc(NCC2CCCCC2)n1.O=C(O)C(F)(F)F`, the Inhibition was 97%.
Work on `O=C(CCc1cccnc1)Nc1ccc(-c2cccc(-c3nc4cc(F)ccc4[nH]3)c2)cc1` yielded an Inhibition of 86%.
`CC1CNC(c2ccc(NC(=O)c3ccc(C(=O)Nc4ccc(C5=NC(C)CN5)cc4)cc3)cc2)=N1.CS(=O)(=O)O` (stereo not given) was tested, and the Inhibition was 99%.
`Br.COc1ccc2c(c1)CCCC2C(C)NCC(O)c1cccc(C(F)(F)F)c1` (stereo not given) was tested, and the Inhibition was 99%.
In the case of `FC(F)(F)c1ccc(CSc2ccc3nnc(-c4ccccn4)n3n2)cc1`, the Inhibition is reported as 95%.
In the case of `CN(C)CCNCc1ccc(-c2ccc3c(Nc4ccc(F)cc4Cl)ccnc3c2)o1`, the Inhibition is reported as 100%.
`COc1ccccc1N(C)CCNc1cc(C)nc(Nc2ccc(C)cc2)n1` showed an Inhibition of 93%.
Work on `COC(=O)c1ccc(NC(=O)Nc2ccc(Cn3ncc(N4CCCNCC4)c(Cl)c3=O)cc2)cc1.O=C(O)C(F)(F)F` yielded an Inhibition of 83%.
Work on `COC(=O)c1cc(C(O)CNC(C)CCCc2ccccc2)ccc1O.Cl` (stereo not given) yielded an Inhibition of 99%.
Compound `CCOc1cc(C(=O)Nc2ccccc2N2CCN(S(C)(=O)=O)CC2)cc(OCC)c1OCC` has an Inhibition of 91%.
`CC1CN(Cc2csc(Nc3ccccc3)n2)CC(C)O1` (stereo not given) gave an Inhibition of 91%.
`Cc1cc(OCCN2CCCCC2)ccc1NC(=O)c1cccc2c(=O)n(Cc3ccc(Cl)cc3)cnc12` gave an Inhibition of 88%.
`O=C(Nc1cc(Cl)cc(Cl)c1)Nc1ccccc1C(=O)NC1CCCCC1` was tested, and the Inhibition was 100%.
`COc1ccc2ncc(F)c(CCN3CC[C@H](NCc4cc5c(s4)CCCN5)[C@H](O)C3)c2n1.Cl` showed an Inhibition of 96%.
Work on `Fc1ccc2[nH]c(-c3ccc(-c4cccc(CN5CCN(CCN6CCOCC6)CC5)c4)cc3)nc2c1.O=C(O)C(F)(F)F` yielded an Inhibition of 100%.
`Nc1c(Cl)cc(C(O)CNCCCCCCOCCC=C2CCOCC2)cc1Cl` (stereo not given) was tested, and the Inhibition was 100%.
`O=C(NC1CCN(CC2(c3ccccc3)CCCC2)CC1)c1n[nH]cc1Cl` gave an Inhibition of 83%.
`CC(=O)c1sc2ccccc2c1O` gave an Inhibition of 91%.
In the case of `CN(C)c1ccc(-c2ccc(C(=O)NC3CCN(Cc4ccccc4)CC3)s2)cc1.O=C(O)C(F)(F)F`, the Inhibition is reported as 92%.
Compound `Cc1ccc2[nH]c([N-]C#N)nc2c1.[Na+]` has an Inhibition of 96%.
For `COc1ccc2cc(C(=O)Nc3ccc4c(c3)CCN(C3CCC3)CC4)ccc2c1.O=C(O)C(F)(F)F`, the Inhibition was 100%.
`CN(Cc1ccccc1)C(=O)CCNS(=O)(=O)c1cc(Br)cnc1N` showed an Inhibition of 91%.
`COc1cccc(NC(=O)NCCNc2ccnc(Nc3ccc(F)cc3)n2)c1` showed an Inhibition of 94%.
Work on `CCCc1cc(OC)c(CC2c3cc(O)c(C)cc3CCN2C)cc1OC.Cl` (stereo not given) yielded an Inhibition of 99%.
`Cc1c(C(=O)NCc2ccncc2)sc2nc(-c3cccc([N+](=O)[O-])c3)cn12` was tested, and the Inhibition was 97%.
In the case of `Cc1nc(-c2ccc(-c3ccc(C(=O)Nc4ccc(I)c(OCCN5CCCC5)c4)cc3)c(C)c2)no1.Cl`, the Inhibition is reported as 95%.
Compound `CCOC(=O)c1ccc(NC(=O)N[C@@H](Cc2ccc(O)cc2)C(=O)NC2CCN(Cc3ccc4c(c3)OCO4)CC2)cc1.O=C(O)C(F)(F)F` has an Inhibition of 86%.
Work on `CC(=O)Nc1cccc(C(=O)Nc2cccc(-c3ccc(-c4nc5cccc(C)c5[nH]4)s3)c2)c1` yielded an Inhibition of 99%.
In the case of `O=C(O)C(F)(F)F.O=[N+]([O-])c1cccc(CNC2CCN(Cc3ccc4ccccc4c3)CC2)c1`, the Inhibition is reported as 100%.
For `CCOc1ccc(C2CCN(CCN3CCC(NC(=O)c4ccc(-c5ccc(C(F)(F)F)cc5)cc4)CC3)CC2)c(OCC2CC2)c1`, the Inhibition was 99%.
For `Fc1ccc2[nH]c(-c3ccc(-c4ccc(CNCc5ccccc5)cc4)cc3)nc2c1.O=C(O)C(F)(F)F`, the Inhibition was 100%.
`CCc1c[nH]c2c(N3CCCS3(=O)=O)cc(C(=O)N[C@@H](Cc3ccccc3)[C@H](O)CNC(C)(C)CCCC(C)C)cc12` was tested, and the Inhibition was 96%.
`Cc1cc2cc(NC(=O)Nc3ccnc4ccccc34)ccc2n1C.Cl` showed an Inhibition of 90%.
Work on `CCCCCCNCCOc1ccc(-c2nc(-c3ccccc3)c(-c3ccccc3)[nH]2)cc1` yielded an Inhibition of 98%.
`CCN(CC)CCCN(C(=O)Nc1ccc(C#N)cc1)c1nc(-c2ccc(F)cc2)cs1` was tested, and the Inhibition was 99%.
In the case of `CN1CCCC1CCNc1ncc2c(-c3ccc(NC(=O)Nc4cc(C(F)(F)F)ccc4F)cc3)nn(C)c2n1.O=C(O)C(F)(F)F` (stereo not given), the Inhibition is reported as 96%.
`CCN(CC)c1ccc(NC(=S)NC2CCN(CCCCCNC(=O)/C=C/c3ccc(Cl)c(Cl)c3)CC2)cc1` was tested, and the Inhibition was 100%.
Compound `COc1cc2nc(N3CCC(CNC(=O)c4ccc(NC(=O)c5ccc(Cl)cc5)cc4)CC3)nc(N)c2cc1OC` has an Inhibition of 100%.

Each compound was assayed on Plasmodium falciparum (assay: GSK_TCMDC: Inhibition of Plasmodium falciparum Dd2 in whole red blood cells, using parasite LDH activity as an index of growth. Test compounds present at 2uM).
Type: functional
Work on `Cc1cc(C)cc(OCC(O)CN(Cc2cc(Cl)cc(Cl)c2)C(=O)Nc2ccccc2Cl)c1` (stereo not given) yielded an Inhibition of 37%.
Compound `Cc1cc(N[C@@H](CC(C)C)C(=O)NCc2cccs2)nc(NCCc2ccccc2)n1.O=C(O)C(F)(F)F` has an Inhibition of 8%.
In the case of `Cc1cc(N[C@@H](CC(C)C)C(=O)NCCc2ccccc2)nc(NCC2CCCCC2)n1.O=C(O)C(F)(F)F`, the Inhibition is reported as 65%.
In the case of `O=C(CCc1cccnc1)Nc1ccc(-c2cccc(-c3nc4cc(F)ccc4[nH]3)c2)cc1`, the Inhibition is reported as 9%.
For `CC1CNC(c2ccc(NC(=O)c3ccc(C(=O)Nc4ccc(C5=NC(C)CN5)cc4)cc3)cc2)=N1.CS(=O)(=O)O` (stereo not given), the Inhibition was 100%.
`Br.COc1ccc2c(c1)CCCC2C(C)NCC(O)c1cccc(C(F)(F)F)c1` (stereo not given) was tested, and the Inhibition was 99%.
`FC(F)(F)c1ccc(CSc2ccc3nnc(-c4ccccn4)n3n2)cc1` showed an Inhibition of 54%.
`CN(C)CCNCc1ccc(-c2ccc3c(Nc4ccc(F)cc4Cl)ccnc3c2)o1` gave an Inhibition of 100%.
`COc1ccccc1N(C)CCNc1cc(C)nc(Nc2ccc(C)cc2)n1` was tested, and the Inhibition was 25%.
With `COC(=O)c1ccc(NC(=O)Nc2ccc(Cn3ncc(N4CCCNCC4)c(Cl)c3=O)cc2)cc1.O=C(O)C(F)(F)F` the Inhibition was 43%.
Work on `COC(=O)c1cc(C(O)CNC(C)CCCc2ccccc2)ccc1O.Cl` (stereo not given) yielded an Inhibition of 97%.
In the case of `CCOc1cc(C(=O)Nc2ccccc2N2CCN(S(C)(=O)=O)CC2)cc(OCC)c1OCC`, the Inhibition is reported as 80%.
`CC1CN(Cc2csc(Nc3ccccc3)n2)CC(C)O1` (stereo not given) gave an Inhibition of 81%.
`Cc1cc(OCCN2CCCCC2)ccc1NC(=O)c1cccc2c(=O)n(Cc3ccc(Cl)cc3)cnc12` showed an Inhibition of 56%.
Work on `O=C(Nc1cc(Cl)cc(Cl)c1)Nc1ccccc1C(=O)NC1CCCCC1` yielded an Inhibition of 100%.
`COc1ccc2ncc(F)c(CCN3CC[C@H](NCc4cc5c(s4)CCCN5)[C@H](O)C3)c2n1.Cl` gave an Inhibition of 16%.
`Fc1ccc2[nH]c(-c3ccc(-c4cccc(CN5CCN(CCN6CCOCC6)CC5)c4)cc3)nc2c1.O=C(O)C(F)(F)F` was tested, and the Inhibition was 100%.
`Nc1c(Cl)cc(C(O)CNCCCCCCOCCC=C2CCOCC2)cc1Cl` (stereo not given) gave an Inhibition of 9%.
Work on `O=C(NC1CCN(CC2(c3ccccc3)CCCC2)CC1)c1n[nH]cc1Cl` yielded an Inhibition of 87%.
`CC(=O)c1sc2ccccc2c1O` showed an Inhibition of 0%.
With `CN(C)c1ccc(-c2ccc(C(=O)NC3CCN(Cc4ccccc4)CC3)s2)cc1.O=C(O)C(F)(F)F` the Inhibition was 10%.
`Cc1ccc2[nH]c([N-]C#N)nc2c1.[Na+]` showed an Inhibition of 0%.
`COc1ccc2cc(C(=O)Nc3ccc4c(c3)CCN(C3CCC3)CC4)ccc2c1.O=C(O)C(F)(F)F` was tested, and the Inhibition was 9%.
`CN(Cc1ccccc1)C(=O)CCNS(=O)(=O)c1cc(Br)cnc1N` showed an Inhibition of 61%.
With `COc1cccc(NC(=O)NCCNc2ccnc(Nc3ccc(F)cc3)n2)c1` the Inhibition was 1%.
`CCCc1cc(OC)c(CC2c3cc(O)c(C)cc3CCN2C)cc1OC.Cl` (stereo not given) was tested, and the Inhibition was 89%.
`Cc1c(C(=O)NCc2ccncc2)sc2nc(-c3cccc([N+](=O)[O-])c3)cn12` showed an Inhibition of 29%.
Work on `Cc1nc(-c2ccc(-c3ccc(C(=O)Nc4ccc(I)c(OCCN5CCCC5)c4)cc3)c(C)c2)no1.Cl` yielded an Inhibition of 35%.
With `CCOC(=O)c1ccc(NC(=O)N[C@@H](Cc2ccc(O)cc2)C(=O)NC2CCN(Cc3ccc4c(c3)OCO4)CC2)cc1.O=C(O)C(F)(F)F` the Inhibition was 24%.
`CC(=O)Nc1cccc(C(=O)Nc2cccc(-c3ccc(-c4nc5cccc(C)c5[nH]4)s3)c2)c1` gave an Inhibition of 26%.
`O=C(O)C(F)(F)F.O=[N+]([O-])c1cccc(CNC2CCN(Cc3ccc4ccccc4c3)CC2)c1` was tested, and the Inhibition was 22%.
In the case of `CCOc1ccc(C2CCN(CCN3CCC(NC(=O)c4ccc(-c5ccc(C(F)(F)F)cc5)cc4)CC3)CC2)c(OCC2CC2)c1`, the Inhibition is reported as 65%.
For `Fc1ccc2[nH]c(-c3ccc(-c4ccc(CNCc5ccccc5)cc4)cc3)nc2c1.O=C(O)C(F)(F)F`, the Inhibition was 94%.
`CCc1c[nH]c2c(N3CCCS3(=O)=O)cc(C(=O)N[C@@H](Cc3ccccc3)[C@H](O)CNC(C)(C)CCCC(C)C)cc12` gave an Inhibition of 98%.
`Cc1cc2cc(NC(=O)Nc3ccnc4ccccc34)ccc2n1C.Cl` gave an Inhibition of 33%.
`CCCCCCNCCOc1ccc(-c2nc(-c3ccccc3)c(-c3ccccc3)[nH]2)cc1` showed an Inhibition of 39%.
`CCN(CC)CCCN(C(=O)Nc1ccc(C#N)cc1)c1nc(-c2ccc(F)cc2)cs1` gave an Inhibition of 68%.
`CN1CCCC1CCNc1ncc2c(-c3ccc(NC(=O)Nc4cc(C(F)(F)F)ccc4F)cc3)nn(C)c2n1.O=C(O)C(F)(F)F` (stereo not given) gave an Inhibition of 72%.
`CCN(CC)c1ccc(NC(=S)NC2CCN(CCCCCNC(=O)/C=C/c3ccc(Cl)c(Cl)c3)CC2)cc1` was tested, and the Inhibition was 58%.
`COc1cc2nc(N3CCC(CNC(=O)c4ccc(NC(=O)c5ccc(Cl)cc5)cc4)CC3)nc(N)c2cc1OC` was tested, and the Inhibition was 100%.

Source: ChEMBL document CHEMBL1157539, “Thousands of chemical starting points for antimalarial lead identification” (Nature, 2010)
